# Test results: publication PMC4336329 (PLoS ONE, 2015)
# The whole screen tested about 310,000 compounds, of which about 14,000 (4.5%) showed an effect of 50% or more. Effects have a minus sign here. This excerpt belongs to a sample that is enriched for strong results.
# Target: human ether-à-go-go-related gene (hERG) potassium channel (human, UniProt Q12809)
# Experiment: primary screen, population patch clamp on CHO cells stably expressing hERG; higher = less effect of the substance
# 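Further: peak tail current of the secondary pulse compared with the same well before compound.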
# human ether-à-go-go-related gene (hERG) potassium channel, sequence (Q12809 whole entry, looked up): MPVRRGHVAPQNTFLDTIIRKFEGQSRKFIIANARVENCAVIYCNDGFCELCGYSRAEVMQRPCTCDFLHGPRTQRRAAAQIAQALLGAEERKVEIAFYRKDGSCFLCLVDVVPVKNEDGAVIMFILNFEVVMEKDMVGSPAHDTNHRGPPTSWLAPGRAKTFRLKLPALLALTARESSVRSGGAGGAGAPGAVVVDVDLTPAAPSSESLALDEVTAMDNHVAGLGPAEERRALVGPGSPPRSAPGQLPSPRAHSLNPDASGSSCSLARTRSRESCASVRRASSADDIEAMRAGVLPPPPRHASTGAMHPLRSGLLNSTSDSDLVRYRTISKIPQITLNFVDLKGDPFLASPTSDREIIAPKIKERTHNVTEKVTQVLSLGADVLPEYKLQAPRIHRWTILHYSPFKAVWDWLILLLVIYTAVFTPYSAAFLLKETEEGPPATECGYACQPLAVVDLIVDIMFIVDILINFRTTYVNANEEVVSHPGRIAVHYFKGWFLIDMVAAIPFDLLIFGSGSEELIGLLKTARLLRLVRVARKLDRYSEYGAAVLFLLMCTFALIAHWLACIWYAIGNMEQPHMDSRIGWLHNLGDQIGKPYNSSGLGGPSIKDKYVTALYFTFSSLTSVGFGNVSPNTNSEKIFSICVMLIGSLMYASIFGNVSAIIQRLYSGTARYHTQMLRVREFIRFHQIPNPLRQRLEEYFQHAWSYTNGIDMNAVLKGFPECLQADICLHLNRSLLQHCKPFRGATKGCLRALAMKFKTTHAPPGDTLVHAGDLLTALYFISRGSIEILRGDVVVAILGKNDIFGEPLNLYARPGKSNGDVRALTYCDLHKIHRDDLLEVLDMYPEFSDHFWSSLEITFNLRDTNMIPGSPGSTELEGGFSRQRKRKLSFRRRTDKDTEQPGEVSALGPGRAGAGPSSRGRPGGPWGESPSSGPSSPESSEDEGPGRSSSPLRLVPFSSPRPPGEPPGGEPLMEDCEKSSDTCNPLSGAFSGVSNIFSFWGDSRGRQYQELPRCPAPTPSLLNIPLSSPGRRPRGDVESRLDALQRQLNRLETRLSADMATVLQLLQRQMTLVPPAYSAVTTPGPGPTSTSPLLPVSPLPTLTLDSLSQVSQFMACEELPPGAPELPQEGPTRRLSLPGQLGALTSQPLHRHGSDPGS
row,Structure (SMILES),"hERG current change (%, negative = inhibition) at 10uM"
1,CC(C)CCn1c(=O)c2ccccc2n2c(CCC(=O)NCC3CCCO3)nnc12 (centres unmarked),-1.79%
2,O=C(Nc1ccccc1)N1CCC(c2ccccc2)C1 (centres unmarked),-4.49%
3,Cc1ccc2nc(-c3ccccc3)c(CN3CCN(c4ccccc4F)CC3)n2c1,1.85%
4,COc1ccc(-c2nnnn2-c2ccccc2OC)cc1,-9.02%
5,CCCCn1c(=O)n(C)c(=O)c2c(C(F)(F)F)cc(-c3ccncc3)nc21,-28%
6,N#Cc1nc(COc2ccccc2Cl)oc1NCc1cccnc1,-51.2%
7,O=C(O)COc1cccc(/C=C2/SC(=S)N(Cc3ccccc3)C2=O)c1,0.27%
8,C#CCNC(=O)C1=C[C@H](c2cn(C(C)=O)c3ccccc23)[C@@H](CCCO)[C@H](OCC)O1,-36.9%
9,CS(=O)(=O)c1ccc(C(=O)OCC(=O)NC2CCS(=O)(=O)C2)cc1[N+](=O)[O-] (centres unmarked),10.3%
10,CCCc1nnc(NC(=O)CCC(=O)NC2CCCCCC2)s1,13.7%
11,CCOC(=O)C1(CCc2ccccc2)CCN(C(=O)c2occc2C)CC1,-63.3%
12,CCOc1ccccc1NC(=O)Cn1c(=O)n(-c2ccccc2)c(=O)c2oc3ccccc3c21,-16.4%
13,O=C(c1cc2sccc2n1Cc1ccc(F)cc1)N1CCCc2ccccc21,15.3%
14,OCCC1CN(C2CSCCSC2)CCN1Cc1ccccc1 (centres unmarked),11.9%
15,Cc1cccc(C(=O)O/N=C2\CCS(=O)(=O)c3sccc32)c1,1.16%
16,CCOc1ccccc1N1CCN(Cc2cc3c(cc2[N+](=O)[O-])OCO3)CC1,-20.6%
17,CC(C)N(C(=O)COC(=O)c1ccccc1C(=O)N1CCN(c2ccc(F)cc2)CC1)C(C)C,-55.9%
18,CCOc1ccc2c(c1)C(c1cccs1)=NNC(c1cccnc1)=N2,-65.4%
19,O=C(O)c1cccc2c1NC(C(=O)O)C1CC(Sc3ccccc3[N+](=O)[O-])C(Cl)C21 (centres unmarked),-0.458%
20,O=C(CN1CCCC1)Nc1ccccc1Sc1ccc(Cl)cc1,-31.1%
21,CSc1nc2sc(-c3ccccc3)cc2c(=O)n1N,17.4%
22,O=C(CN1CCCCC1)Nc1cc(S(=O)(=O)N2CCOCC2)ccc1N1CCCC1,6.08%
23,CCn1c(COc2ccc(Cl)cc2)nnc1SCC(=O)Nc1ccc2c(c1)OCO2,3.98%

row,Structure (SMILES),"hERG current change (%, negative = inhibition) at 10uM"
1,O=C(NNC(=O)C1CC(=O)N(Cc2ccccc2)C1)c1ccc(F)cc1 (centres unmarked),2.46%
2,COCCNC(=O)C(c1cccs1)N(CCc1ccccc1)C(=O)Cn1nnc2ccccc21 (centres unmarked),6.51%
3,CC(=O)c1cccc(CN2CCCC(N3CCN(c4ccccc4F)CC3)C2)c1 (centres unmarked),-35.3%
4,COc1ccc(OC)c(Nc2nc(C)nc3c2oc2ccccc23)c1,5.02%
5,Cc1ccc2nc(-c3cccnc3)cc(C(=O)N3CCN(c4ccc([N+](=O)[O-])cc4)CC3)c2c1,-68.2%
6,Cn1nccc1C(=O)NC1CCN(Cc2ccccc2)CC1,-14.4%
7,Cc1ccc(NC(=O)CSc2nnc(CNC(=O)c3c(F)cccc3Cl)o2)cc1,3.28%
8,NC(=O)CC(NC(=O)c1ccccc1)c1ccc(NCC2CC2)c([N+](=O)[O-])c1 (centres unmarked),-35.3%
9,CCN1CCN(c2ccc(S(=O)(=O)N3CCCCC3)cc2NC(=O)/C=C/c2cc(OC)ccc2OC)CC1,-52.7%
10,COc1ccc(Cc2nc3ccc(C(=O)N(C)CCn4ccnc4)cc3o2)cc1OC,15.5%
11,Cc1cc(C)nc(CCNC(=O)c2cc(COc3c(F)cccc3F)on2)n1,4.72%
12,CC(=O)c1ccc(NC(=O)CSc2nnc3ccc(-c4ccccn4)nn23)cc1,-10.5%
13,COc1ccccc1-n1cnc2cc(NCc3ccco3)ccc21,-20.7%
14,Fc1ccc(C2c3[nH]c4ccccc4c3CCN2Cc2cccn2-c2ncccn2)cc1 (centres unmarked),-52.2%
15,N#CC1=C(N)OC(c2ccccc2)=C(C#N)C1c1ccc2c(c1)OCO2 (centres unmarked),14.3%
16,Cc1noc(C)c1C(=O)Nc1ccc(-c2nnc3n2CCCCC3)cc1,5.46%
17,CC1CCN(CCOCCOc2ccccc2Br)CC1,-30.1%
18,COc1cc(S(=O)(=O)NC2CCCC2)ccc1F,1.19%
19,Cc1nn(Cc2ccccc2)c(C)c1NC(=O)CCCn1nc([N+](=O)[O-])c(Cl)c1C,-43%
20,CC(=O)C1=C(c2ccccc2)NC(=O)NC1c1ccc(O)c(Cl)c1 (centres unmarked),17.6%
21,COc1cccc(-c2ncc3ccccn23)c1.O=C(O)C(=O)O,-5%
22,COc1ccc(/C=N/NC(=O)c2c(C)n(C)c3ccc(OC)cc23)c(OC)c1,-14.3%
23,COc1ccc(C/C(C)=N/NC(=O)c2cc(C)oc2C)cc1,4.56%

row,Structure (SMILES),"hERG current change (%, negative = inhibition) at 10uM"
1,COc1cccc(NC(=O)CN(C)C(=O)/C=C/c2cc(OC)ccc2OC)c1,-67.8%
2,COc1ccc(C2CN(C)CC2C(=O)c2ccc(C)cc2)cc1Cl (centres unmarked),-63%
3,C=CCc1cc(OC)ccc1OCC(O)CN1CCN(c2ccc(OC)cc2)CC1.Cl (centres unmarked),-71.2%
4,COc1ccc(NC(=O)N2CCC(c3ccccc3)C2)c(OC)c1 (centres unmarked),-1.5%
5,Cc1nc(NCCN2CCOCC2)c2oc3ccccc3c2n1.Cl,-31.5%
6,NC(=O)C(=O)N/N=C/c1c[nH]c2ccc(Br)cc12,12.7%
7,Cc1nc2c(-c3ccc(F)cc3)c(C)nn2c(C)c1CCC(=O)Nc1ccccc1,0.666%
8,CCC(C)N=CC1=C(O)C(C(=O)OC)C(C)(C)CC1=O (centres unmarked),-5.35%
9,COc1ccc(Br)cc1C(=O)Nc1ccccc1-c1ccccc1,-2.5%
10,COc1ccc(NS(=O)(=O)c2c(C)n(C)c(=O)n(C)c2=O)cc1,15.5%
11,COc1ccc(NC(=O)CNc2cc(C)ccc2C)cc1S(=O)(=O)N1CCOCC1,-8.85%
12,COc1ccc(N2CCN(S(=O)(=O)CCNC(=O)COc3ccccc3OC)CC2)cc1,-1.02%
13,Cc1cc(N2CCN(c3ccccc3)CC2)nc(-c2ccccc2)n1,-30.9%
14,O=C(NCCCn1ccnc1)c1cc(-c2cccnc2)nc2ccc(Br)cc12,-45.1%
15,Cc1cc(C)n(-c2cc(C(C)(C)C)nc3c(-c4ccccc4)cnn23)n1,14.6%
16,CC(=C1C(=O)c2ccccc2C1=O)N1CCN(CCN=CC2=C(O)CC(C)(C)CC2=O)CC1,-42.3%
17,Cc1ccc(NC(=O)Cn2cc(C=O)c3ccccc32)cc1,17.5%
18,Cc1ccccc1-c1nc(CN2CCCC(C(=O)NCCCN3CCOCC3)C2)c(C)o1 (centres unmarked),-7.84%
19,O=c1cc(-c2ccncc2)oc2c1ccc1ccccc12,-4.57%
20,CCn1cc(CN2CCC(n3nccc3NC(=O)CCOc3ccccc3)CC2)c(C)n1,7.84%
21,CCCCN(C)C1=Nc2cccc3cccc1c23,-72%
22,CC(C)(C)[C@H]1C=C(C(=O)N2CCN(Cc3ccc4c(c3)OCO4)CC2)O[C@@H](OCc2ccc(CO)cc2)C1,-33.7%
23,Cc1ccc(-c2nn3c(C)nnc3c3ccccc23)cc1S(=O)(=O)NCc1ccccc1,-29.5%

row,Structure (SMILES),"hERG current change (%, negative = inhibition) at 10uM"
1,O=C(c1ccc(-c2ccccc2Cl)o1)N1CCN(c2ccccc2O)CC1,8.64%
2,CCC(C)(C)n1nnnc1C(c1ccc(C)cc1)N1CCSCC1 (centres unmarked),-55.1%
3,CCOC(=O)c1cccc(OCC(O)CNCCOc2ccccc2F)c1 (centres unmarked),-63%
4,C=CCOC(=O)C1=C[C@@H](c2ccccc2)[C@H](CCCO)[C@@H](OCC)O1,-9.65%
5,CCc1cccc(C)c1N(C(=O)Cn1c(CO)nc2ccccc21)C(C)COC (centres unmarked),-5.89%
6,C=CCNC(=O)C(C(=O)OCC)C1CCCCC1 (centres unmarked),-53.3%
7,COC(=O)c1noc(-c2ccc(C)cc2)n1,-3.95%
8,CCOC(=O)c1c(CN2CCN(CCO)CC2)n(-c2ccccc2)c2cc(Br)c(O)cc12,-68.2%
9,CCCCOC(=O)Nc1cccc(Cl)c1C,-15.6%
10,CCOC(=O)C(C)Sc1nc2c(c(=O)[nH]c(=O)n2C)n1CCc1ccccc1 (centres unmarked),-49.8%
11,CCN(CC)S(=O)(=O)c1ccc2c(c1)oc(=O)n2CC(=O)N(C)C1CCCCC1,-11.9%
12,CCO[C@@H]1OC(C(=O)NCc2ccccc2)=C[C@H](c2cn(C(C)=O)c3ccccc23)[C@H]1CCCO,-82.9%
13,COCCOC(=O)c1cc(C(=O)c2cc(F)ccc2O)coc1=N,9.29%
14,COc1ccc2oc(C)c(C(=O)c3ccccc3)c2c1,-7.34%
15,Cc1ccc(CN2CCN(CC(=O)N3CCc4ccccc4C3)C2=O)cc1,-50.8%
16,Cc1ccc2[nH]c3c(=O)n(CC(=O)Nc4ccccc4N4CCN(C)CC4)ncc3c2c1,-5.73%
17,COCCN(C(=S)Nc1cccc(C)c1)C(C)c1cccnc1 (centres unmarked),-4.61%
18,COc1ccc(CNS(=O)(=O)c2ccc(-c3ccc(=O)[nH]n3)s2)cc1OC,-29.5%
19,COc1ccc(Cl)cc1NC(=O)C1CCN(C(=O)C2CC(=O)N(c3ccc(C)cc3)C2)CC1 (centres unmarked),-60.4%
20,CCC(=O)OCc1c(C(F)(F)F)nn(C)c1Sc1ccc(F)cc1,-8.79%
